Screening results: PubChem BioAssay, several laboratories
In the library only some 5.9% were active in any assay of this set; here they are far more common.
GAA850 FXN act = activators of GAA850 frataxin (FXN) promoter | AID 540364 | actives 0.56% (n = 360,000) | activation, % at 6 µM | HEK293 lucGAA850 FXN promoter luciferase reporter, 24 h; percent of 10 µM SAHA response;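 active = activation above the average of all compounds screened plus 3 SD, cutoff fixed separately per campaign, cut at about 7.5% in these data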;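 note: 0% = DMSO wells and 100% = 10 µM SAHA wells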
HSF1 inh = HSF1 inhibition | NIH3T3-HGL HSE-luciferase, MG132-induced, luminescence 8 h; hits give low values | activity change, negative = inhibition, % at 7.5 µM (by protocol) | actives 0.77% (n = 300,000);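 active = more than half of replicate wells show activity change below -50%, luminescence cut by over half; inconclusive = some wells, but at most half, below -50%; inactive = no replicate well below -50%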;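 note: luciferase reports HSF-1 transcriptional activity via heat shock element; 0% = median of DMSO wells and -100% = zero luminescence signal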
HSP90 refold inh = blocks HSP90-mediated luciferase refolding in reticulocyte lysate; actives 0.91% (n = 290,000); Rabbit reticulocyte lysate, luciferase refolding luminescence, 3 h; inhibition, % at 5.6 µM;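 active = inhibition above the screen-wide mean plus 3 SD, computed separately per campaign, cut at about 16% in these data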;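 note: 0% = DMSO wells and 100% = 60 µM geldanamycin wells; inhibitors lower the luminescence because luciferase stays unfolded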
AHR act = activates the human aryl hydrocarbon receptor; activation, % at 5 µM; AHR-responsive luciferase reporter cells, luminescence; P35869; AID 2796; actives 2.5% (n = 320,000); in the data active = activation above about 47%;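 note: 0% = vehicle wells and 100% = reference agonist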
Target sequence (P35869 whole entry, looked up): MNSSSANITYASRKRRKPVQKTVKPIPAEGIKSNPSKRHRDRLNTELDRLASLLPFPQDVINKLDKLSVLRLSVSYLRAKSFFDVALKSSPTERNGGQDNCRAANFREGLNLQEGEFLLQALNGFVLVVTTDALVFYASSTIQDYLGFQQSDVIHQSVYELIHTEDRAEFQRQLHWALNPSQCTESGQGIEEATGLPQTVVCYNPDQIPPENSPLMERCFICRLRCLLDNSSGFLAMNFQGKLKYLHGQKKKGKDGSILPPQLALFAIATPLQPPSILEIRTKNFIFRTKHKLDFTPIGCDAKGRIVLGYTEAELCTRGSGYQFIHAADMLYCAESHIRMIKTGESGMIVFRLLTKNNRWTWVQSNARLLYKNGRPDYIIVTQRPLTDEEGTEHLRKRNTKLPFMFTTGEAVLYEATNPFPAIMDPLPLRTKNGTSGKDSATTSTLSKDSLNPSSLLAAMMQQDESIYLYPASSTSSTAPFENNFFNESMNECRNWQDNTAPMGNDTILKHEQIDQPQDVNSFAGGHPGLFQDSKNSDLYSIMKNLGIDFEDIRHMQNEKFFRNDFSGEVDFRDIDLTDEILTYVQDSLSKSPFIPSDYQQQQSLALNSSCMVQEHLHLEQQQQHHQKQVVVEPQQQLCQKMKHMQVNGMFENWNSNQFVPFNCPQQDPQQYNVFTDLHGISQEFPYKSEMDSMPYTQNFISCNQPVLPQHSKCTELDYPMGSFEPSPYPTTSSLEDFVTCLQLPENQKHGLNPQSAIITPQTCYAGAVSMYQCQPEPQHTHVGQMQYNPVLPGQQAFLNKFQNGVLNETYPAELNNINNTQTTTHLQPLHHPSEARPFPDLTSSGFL
HSF-1 act = increases HSF-1 driven luciferase reporter signal; AID 504408; NIH3T3-HGL HSF-1 luciferase reporter, MG132, 8 h; 100% = twice DMSO control signal; actives 1.7% (n = 300,000); activation, % at 9 µM;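 active = mean replicate activation of at least 50% with a set share of replicates each reaching 50%; inconclusive = only one of those two conditions met; inactive = mean below 50% and too few replicates reaching it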;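 note: 0% = median of the neutral control wells and 100% = twice that signal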
NR0B1 inh = NR0B1 (DAX1) inhibition | P51843 | HEK293 Gal4-DAX1 luciferase reporter, luminescence | inhibition, % at 6.75 µM | actives 0.99% (n = 340,000) | AID 504766;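 active = inhibition above the mean over all tested compounds plus 3 SD, cut at about 4.2% in these data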;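 note: 0% = DAX1-transfected cells with DMSO and 100% = empty-vector control cells with DMSO; inhibition shows as a rise in luminescence from relieved DAX1 repression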
Active calls of the source: *.

Cc1ccccc1/C=C/c1nc2ccccc2c(=O)n1Cc1ccccc1 was read as GAA850 FXN act 3.7, HSF1 inh 13.2, HSP90 refold inh 1.8, AHR act 6.4, HSF-1 act 34.7 and NR0B1 inh 1.4.
For Cc1ccc(NC(=O)CCC(=O)N/N=C/c2cccs2)cc1 the results were GAA850 FXN act -0.4, HSF1 inh 1.1, HSP90 refold inh -0.4, AHR act 16.6, HSF-1 act 4.7 and NR0B1 inh -0.2.
O=[N+]([O-])c1ccc(-c2ccc(/C=N/O)o2)cc1 was read as GAA850 FXN act 1.0, HSF1 inh 13.4, HSP90 refold inh 2.2, AHR act 6.2 and HSF-1 act 23.3.
For CCCCC(Sc1nc(C)c(Cc2ccccc2)c(=O)[nH]1)C(=O)O (stereo not given) the results were GAA850 FXN act 1.2, HSF1 inh 3.0, HSP90 refold inh -4.5, AHR act -1.9, HSF-1 act 3.2 and NR0B1 inh -0.2.
`Cc1ccc(Cl)cc1N1CCN(C(=O)c2ccccc2SCC(=O)N2CCCC2)CC1` gave GAA850 FXN act -0.3, AHR act 1.3 and NR0B1 inh 0.7.
For O=[N+]([O-])c1cccnc1NCCc1ccccc1 the results were GAA850 FXN act 3.7, HSF1 inh 27.4, HSP90 refold inh -1.4, AHR act 43.0, HSF-1 act 45.2 and NR0B1 inh 1.0.
COc1ccc(N(C(=O)c2ccco2)C(C(=O)NC2CCCC2)c2cccs2)cc1 (stereo not given) was read as GAA850 FXN act 0.1, HSF1 inh 15.2, HSP90 refold inh 1.5, AHR act -1.9, HSF-1 act 66.3* and NR0B1 inh -1.6.
`O=C(CN1CCN(Cc2ccc3c(c2)OCO3)CC1)Nc1ccc(F)cc1` gave GAA850 FXN act 0.2, HSF1 inh 13.4, HSP90 refold inh 1.4, AHR act -0.1, HSF-1 act 15.0 and NR0B1 inh 4.8*.
Cc1ccccc1NCC(=O)N/N=C/c1c[nH]c2ccccc12 was read as GAA850 FXN act 0.6, HSF1 inh -16.0, HSP90 refold inh 0.0, AHR act 62.2*, HSF-1 act 9.0 and NR0B1 inh -1.8.
COc1cc(-c2nnc(CSc3nnc(Nc4ccc(C(C)C)cc4)s3)o2)cc(OC)c1OC was read as GAA850 FXN act 1.4, HSF1 inh 27.5, HSP90 refold inh 2.2, AHR act 9.3, HSF-1 act 55.6* and NR0B1 inh -0.1.
`COc1ccc2oc(C(=O)Nc3nccs3)c(C)c2c1` gave GAA850 FXN act 2.4, HSF1 inh -6.5, AHR act 77.1*, HSF-1 act 0.2 and NR0B1 inh 2.4.
For Cc1cc(/C=C(\C#N)C(=O)NC2CC2)c(C)[nH]1 the results were GAA850 FXN act 5.7, HSF1 inh 5.9, HSP90 refold inh -6.8, AHR act 57.5*, HSF-1 act 21.8 and NR0B1 inh 3.0.
CSc1ccc(CNC(=O)C2CCC(=O)N(CC3CCCCC3)C2)cc1 (stereo not given) was read as GAA850 FXN act 0.9 and NR0B1 inh 1.1.
For O=C(NC1CCCCCC1)C1CCN(S(=O)(=O)c2cccc3cccnc23)CC1 the results were GAA850 FXN act 0.4, HSF1 inh 2.9, HSP90 refold inh 3.0, AHR act -0.6, HSF-1 act 0.4 and NR0B1 inh 6.1*.
For O=C(CSc1nc2ccc(Cl)cc2[nH]1)c1c[nH]c2ccccc12 the results were GAA850 FXN act 1.4, HSF1 inh 17.1, HSP90 refold inh 2.2, AHR act 76.8*, HSF-1 act 10.6 and NR0B1 inh -0.2.
Screening Cc1[nH]n(-c2ccccc2)c(=O)c1C=NC1CCCCCC1 returned GAA850 FXN act 2.9, HSF1 inh -2.0, HSP90 refold inh 0.9, AHR act 9.7, HSF-1 act 14.0 and NR0B1 inh 5.5*.
CCOc1ccc2c(c1)[N+](C)(C)C(C)(C)C=C2C was read as GAA850 FXN act -0.2, HSF1 inh -79.9*, HSP90 refold inh 0.2, AHR act -1.9 and HSF-1 act -83.5.
`O=C(N/N=C/CCc1ccccc1)C1CCCCC1` gave GAA850 FXN act 3.5, HSF1 inh -2.6, HSP90 refold inh 0.0, AHR act 0.0, HSF-1 act -3.3 and NR0B1 inh 0.8.
O=S(=O)(/N=C(/Nc1nc2ccccc2s1)c1ccccc1)c1ccc(F)cc1 was read as GAA850 FXN act 1.1 and NR0B1 inh 6.4*.
For CN(C)c1cccc(C(=O)Nc2nnc(Cc3ccccc3)s2)c1 the results were GAA850 FXN act 0.1, HSF1 inh 1.5, HSP90 refold inh 5.3, AHR act 54.4*, HSF-1 act 5.1 and NR0B1 inh 0.5.
Screening O=C(N/N=C/c1cc(Br)cs1)c1ccc2c(c1)OCCO2 returned GAA850 FXN act -3.2, HSF1 inh 22.3, HSP90 refold inh -0.3, AHR act 15.5 and HSF-1 act 57.3*.
For Cc1ccc(NC(=O)c2cccc(NC(=O)/C=C/c3ccco3)c2)cc1C the results were GAA850 FXN act 2.9, HSF1 inh 39.8, HSP90 refold inh 1.0, AHR act 11.8, HSF-1 act 72.5* and NR0B1 inh -1.7.
Screening CCOc1ccccc1CNCCN1CCOCC1 returned GAA850 FXN act -0.6, HSF1 inh 13.8, HSP90 refold inh -2.1, AHR act -2.1, HSF-1 act 58.4* and NR0B1 inh -0.2.
`COc1ccc(C(C)=O)cc1CC1(C)C(=O)Nc2ccc(OC(F)(F)F)cc21` (stereo not given) gave GAA850 FXN act -1.4.
Screening CCCS(=O)(=O)NC(=O)C1(C)CCCN(C(=O)c2ccc(F)c(Cl)c2)C1 (stereo not given) returned GAA850 FXN act -2.0.
For O=C(Nn1c(-c2ccncc2)nc2ccccc2c1=O)c1ccc(Br)cc1 the results were GAA850 FXN act 2.6, HSF1 inh -7.1, HSP90 refold inh -2.9, AHR act 0.5, HSF-1 act -7.7 and NR0B1 inh 0.2.
`COc1c(C)cc(C(O)c2ncc(-c3ccccc3C)[nH]2)cc1C` (stereo not given) gave GAA850 FXN act -0.2.
O=C(/C=C/c1cccc([N+](=O)[O-])c1)n1cnc2ccccc21 was read as GAA850 FXN act 5.0, HSF1 inh 207.0, HSP90 refold inh -3.8 and HSF-1 act 231.2*.
Cc1ccc(C(=O)Nc2ccc(N3CCN(S(C)(=O)=O)CC3)cc2)cc1C was read as GAA850 FXN act 2.7, HSF1 inh 5.9, HSP90 refold inh 1.8, AHR act -1.4 and HSF-1 act 26.7.
Screening CCn1c(C)c(C(=O)c2ccccc2)c(C#N)c1C(=O)O returned GAA850 FXN act 1.8, HSF1 inh 0.6, HSP90 refold inh -0.3, AHR act 3.4, HSF-1 act 10.2 and NR0B1 inh 0.2.
Cn1c(C(=O)Nc2ccc(Cl)cc2)cc2cc(Cl)ccc21 was read as GAA850 FXN act -1.4, HSF1 inh 6.0, HSP90 refold inh -4.9, AHR act 68.2*, HSF-1 act 8.1 and NR0B1 inh 0.1.
`COc1ccc2[nH]c3c(c2c1)CCN1C(=O)C(CC(=O)NCc2ccco2)C[C@H](C(=O)N2CCOCC2)[C@@]31C` (stereo not given in full) gave GAA850 FXN act 2.7 and NR0B1 inh 0.9.
